From PubChem BioAssay
Shown are actives, neighbours in structure and some others; about 4.1% of the full set was active somewhere.
DAX1 inh-1 – DAX1 (NR0B1) inhibition, primary screen; HEK293T StAR-luciferase reporter, SF-1/DAX-1 repression relief; inhibition, % at 6.8 µM; 370,000 compounds, 1.1% hits;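 active = inhibition above the mean over all tested compounds plus 3 SD, cut at about 3.6% in these data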;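 note: higher inhibition means more luminescence from relief of DAX-1 repression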
ssDAF-12 act – activates DAF-12 receptor from parasite S. stercoralis. HEK293 ssDAF-12/GRIP1 lit1-tk-luc reporter, luminescence; % of 3 µM dafachronic acid response. activation, % at 6.8 µM. 370,000 compounds, 1% hits. AID 652126;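 active = activation above the mean over all tested compounds plus 3 SD, cut at about 0.9% in these data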
DAX1 inh-2 – NR0B1 (DAX1) inhibition; HEK293 Gal4-DAX1 luciferase reporter, luminescence; 340,000 compounds, 0.99% hits; P51843; inhibition, % at 6.75 µM;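 active = inhibition above the mean over all tested compounds plus 3 SD, cut at about 4.2% in these data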;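 note: inhibition shows as a rise in luminescence from relieved DAX1 repression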
Target sequence (P51843 207-470 limits assumed): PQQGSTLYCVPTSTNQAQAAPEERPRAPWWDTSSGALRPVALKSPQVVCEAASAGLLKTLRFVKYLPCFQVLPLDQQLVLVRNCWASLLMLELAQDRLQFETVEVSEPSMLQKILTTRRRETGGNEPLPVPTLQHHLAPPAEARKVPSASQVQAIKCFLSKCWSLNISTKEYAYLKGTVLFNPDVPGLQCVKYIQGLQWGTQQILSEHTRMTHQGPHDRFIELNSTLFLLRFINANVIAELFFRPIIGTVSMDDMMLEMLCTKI
PolyA inhibitor – inhibitors of polyadenylation in S. cerevisiae; AID 1875; 300,000 compounds, 0.02% hits; S. cerevisiae SKY197-pL101 polyadenylation reporter, beta-gal luminescence; efflux-impaired pdr1/pdr3 knockout yeast; score 100 = 6 SD above DMSO; activity score, % at 12 µM;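 active = lowest replicate activity score at least 50, where 100 means six control SD above control mean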;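 note: yeast exposed to compound for 9 h at 30 °C; higher score means more reporter readthrough which indicates perturbed polyadenylation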
hcDAF12 agonist – activates DAF-12 receptor from parasite H. contortus. HEK293 hcDAF-12 lit1-tk-luc reporter, luminescence; 0% DMSO, 100% Δ7-dafachronic acid. activation, % at 6.8 µM. 370,000 compounds, 1.4% hits. AID 652067;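 active = activation above the mean of all tested compounds plus 3 SD, cut at about 5.5% in these data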
hgDAF12 agonist – activates the H. glycines DAF-12 receptor ligand-binding domain. HEK293 GAL4-hgDAF12 UAS-luciferase reporter, agonist luminescence; normalized to butyrate control. 370,000 compounds, 1.8% hits. activation, % at 6.8 µM;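 active = activation above a cutoff set at the mean of all screened compounds plus 3 SD, cut at about 10% in these data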
Of the large screens only hits and unclear results are named; the others gave an inactive call.

Cc1ccc2cccc(OC(=O)c3cccnc3Oc3ccccc3)c2n1	none (no result: DAX1 inh-2, PolyA inhibitor)
CC[C@@]1(c2cccc(Cl)c2)C(=O)N(C(=O)OC(C)C)N1C(=O)OC(C)C	none (no result: DAX1 inh-2, PolyA inhibitor)
O=c1c2c3c(sc2nc2n1CCCCC2)C(O)CCC3 (stereo not given)	hgDAF12 agonist 11
COCCNC(=O)CN(C(=O)Cn1nnc2ccccc21)c1ccc(C)cc1	DAX1 inh-2 4.5
C#CCNC(=O)C[C@H]1C[C@@]2(C(=O)OC)C(=C[C@H](C(C)(C)C)O[C@@H]2C)N(Cc2ccc3c(c2)OCO3)C1=O	none (no result: DAX1 inh-2, PolyA inhibitor)
Cc1ccc(SCC(=O)Nc2ccc(N3CCN(c4ccccc4)CC3)c(F)c2)cc1	none
O=C(NCCc1c[nH]c2ccccc12)c1cccnc1	ssDAF-12 act 1.9, PolyA inhibitor inconclusive
CC(Sc1nncn1C)C(=O)Nc1ccc2ccccc2c1 (stereo not given)	DAX1 inh-2 4.6 (no result: PolyA inhibitor)
O=C(COC(=O)c1ccccc1-n1cnnn1)c1ccc(F)c(F)c1	DAX1 inh-1 4.0, ssDAF-12 act 0.9
CCc1ccccc1NNC(=O)c1cc(C)on1	none
COc1ccc(-c2cc(C(=O)NN=Cc3ccc(-c4ccccc4)cc3)[nH]n2)cc1	none (no result: DAX1 inh-2, PolyA inhibitor)
O=C(Nc1ccc(Cl)c(Cl)c1)c1ccc(Cl)c(Cl)c1	hgDAF12 agonist 13
O=C(Nc1ccc(N2CCN(c3ccccc3)CC2)c(F)c1)C1CC1	hcDAF12 agonist 5.8
COC(=O)C1CN(Cc2cn(Cc3ccc(C)cc3)nn2)CCS(=O)(=O)N1Cc1ccc(C)cc1 (stereo not given)	none (no result: DAX1 inh-2, PolyA inhibitor)
COc1ccc(Nc2nc3ccc(OC)cc3s2)cc1	hgDAF12 agonist 12
COc1cccc(CN(C)C(=O)Cc2c[nH]c3ccccc23)c1OC	none
CCOC(=O)N1CCN(C(=O)COc2cc(=O)n(CC)c3ccccc23)CC1	DAX1 inh-2 8.2
Cc1sc2ncnc(OCC(=O)N3CCN(C(=O)c4ccco4)CC3)c2c1C	DAX1 inh-2 5.7
Cc1nn(C)c(Sc2ccccn2)c1[N+](=O)[O-]	none (no result: DAX1 inh-2)
CC1CC1C(=O)Nc1nc(-c2cccs2)c(-c2cccs2)s1 (stereo not given)	ssDAF-12 act 2.0
O=C(N/N=C/c1c[nH]c2ccccc12)c1ccc(O)c(O)c1	none
Cc1cccc(C)c1NC(=O)CN1CCCC1	DAX1 inh-2 4.5 (no result: PolyA inhibitor)
COc1ccc(C(=O)NC(C)C2CC3CCC2C3)cc1 (stereo not given)	none
CN(C)Cc1ccccc1-c1cccc2nccn12	none (no result: DAX1 inh-2, PolyA inhibitor)
NNC(=O)c1nc[nH]c1C(=O)Nc1ccccn1	DAX1 inh-2 4.3
CCOC(=O)c1sc2nc3c(SCCC#N)cc(C(=O)c4cc(F)ccc4O)cn3c(=O)c2c1C	ssDAF-12 act 1.5
O=C(NCc1ccccc1)c1cccc(COc2cc(Cl)ccc2Cl)c1	hgDAF12 agonist 11
O=C(Nc1ccccc1)OC1CCCCc2cccnc21 (stereo not given)	ssDAF-12 act 1.7
COC(=O)C1=C(C)N(C)C(=NCC2CC2)NC1c1cccc(C(F)(F)F)c1 (stereo not given)	none (no result: DAX1 inh-2, PolyA inhibitor)
O=C(/C=C/c1ccco1)Nc1cccnc1	none
Cc1nc(NCCCN2CCOCC2)c2cnn(-c3ccccc3)c2n1	hgDAF12 agonist 12 (no result: PolyA inhibitor)
O=CNC(n1cnc2c(N3CCOCC3)ncnc21)C(Cl)(Cl)Cl (stereo not given)	DAX1 inh-2 10.0
O=C(COC(=O)[C@H](Cc1c[nH]c2ccccc12)NC(=O)c1ccc(Cl)cc1)Nc1ccc2c(c1)OCO2	hgDAF12 agonist 11
O=C(OCCCOC(=O)c1ccc(O)cc1)c1ccc(O)cc1	none
Cc1ccc(N/C(=C\C(=O)c2ccccc2)C(=O)O)cc1	DAX1 inh-1 4.3, ssDAF-12 act 1.1, hgDAF12 agonist 10.5
Cn1cc(C(=O)c2ccccc2)cc1-c1nc2ccccc2n1C	none
CCOC(=O)c1c(NC(=O)CSc2nnc(C)c(=O)[nH]2)sc(C)c1-c1ccc(C)cc1	DAX1 inh-2 4.6
CC1CCc2nc(NC(=O)c3ccc(N4C(=O)CCC4=O)cc3)sc2C1 (stereo not given)	none
COC(=O)c1ccc2nc(-c3cccc(Cl)c3)c(Cc3cccc(Cl)c3)n2c1	ssDAF-12 act 0.9 (no result: DAX1 inh-2, PolyA inhibitor)
Cc1ccc(CSc2ccc(-c3cccs3)nn2)cc1	none
O=C1C(=Cc2ccccn2)CCc2ccccc21	none (no result: PolyA inhibitor)
O=c1c(-c2ccco2)nc2ccccc2n1C(c1ccccn1)c1nc2ccccc2[nH]1 (stereo not given)	ssDAF-12 act 1.1 (no result: DAX1 inh-2, PolyA inhibitor)
Cc1ccc(C2=NN=C(NC(=O)C(F)(F)F)SC2)cc1	ssDAF-12 act 2.3, hgDAF12 agonist 12 (no result: PolyA inhibitor)
COc1ccc(S[C@]2(C(=O)N(C)C)CC(=O)N(C(=O)c3ccccc3)[C@@H]2c2ccc(OC)cc2)cc1	none (no result: DAX1 inh-2, PolyA inhibitor)
COC(=O)[C@@]12CCCCC3=C1N(CCC3)C(=O)[C@H]2CC(=O)NCc1ccc(OC)c(OC)c1	none (no result: DAX1 inh-2, PolyA inhibitor)
Cc1cccc(NC(=O)Nc2cccc(C#N)c2)n1	DAX1 inh-2 5.4
CCOC(=O)c1c(/N=C/c2ccc(OC)cc2O)sc2c1CCN(C)C2	none
Clc1cccc(CNc2ccn3nc(-c4ccccc4)cc3n2)c1	none (no result: DAX1 inh-2, PolyA inhibitor)
Cc1cc(-c2onc3ccc(Cl)cc23)ccc1O	hcDAF12 agonist 6.2
COC(=O)C1=C(C)N(C)C(=NCc2cccc(C(F)(F)F)c2)NC1c1ccc(C(F)(F)F)cc1 (stereo not given)	none (no result: DAX1 inh-2, PolyA inhibitor)
CCc1ccc(N(CC(=O)Nc2ccccc2C(=O)N2CCOCC2)S(C)(=O)=O)cc1	ssDAF-12 act 1.5
NC(=O)c1c(N)[nH]c(C(=O)c2ccccc2)c1-c1ccccc1Cl	none (no result: DAX1 inh-2, PolyA inhibitor)
Cc1cc(NC(=O)c2ccc3c(c2)C(=O)N(CC(C)C)C3=O)no1	none
c1ccc2c(c1)oc1c(Nc3ccc4c(c3)OCO4)ncnc12	hgDAF12 agonist 12
COc1ccc(-n2c(=S)[nH]c(=O)c3cccnc32)cc1	DAX1 inh-2 7.2
COc1ccc(NC(=O)c2ccc3c(c2)OCO3)cc1Cl	DAX1 inh-1 4.0, hgDAF12 agonist 10
O=C(CCS(=O)(=O)c1ccccc1)Nc1ccc(F)cc1Cl	none (no result: DAX1 inh-2, PolyA inhibitor)
O=C(CCCC(=O)N1CCN(c2ccccc2F)CC1)c1ccccc1	DAX1 inh-2 17
O=C(NCC1CCCCC1)c1cc2ccccc2cc1O	none
Cc1cc(/C=C(\C#N)C(=O)OCC(=O)Nc2ccc(OC(F)F)cc2)c(C)n1CC(C)C	DAX1 inh-1 4.0
CCC(NC(=O)Cn1c(-c2ccccc2)cc(C(C)=O)c1C)c1ccccc1 (stereo not given)	none (no result: DAX1 inh-2, PolyA inhibitor)
O=C(CCC(=O)c1ccc[nH]1)c1ccc(Cl)cc1	hcDAF12 agonist 6.0, hgDAF12 agonist 12
CCOc1ccc2nc(NC(=O)CN3C(=O)C4CCCCC4C3=O)sc2c1 (stereo not given)	DAX1 inh-1 3.7
Cc1csc(NC(=O)/C=C/c2ccc3c(c2)OCO3)n1	DAX1 inh-1 4.6, ssDAF-12 act 1.1, hgDAF12 agonist 15.1
O=C(NC(=S)NNC(=O)c1ccccc1O)c1cccnc1	DAX1 inh-2 4.3
